Experimental data: PubChem BioAssay (Tox21)
Values joined by “and” are separate entries in the source; they are usually repeats but may differ in a detail not shown here. Identical values can stand only once. Results filed as inconclusive are left out. Active and inactive are the calls of the source. Unless noted, the call rests on the fitted dose curve; in most records, active means well fitted curve in the direction sought with a large enough effect in the repeat runs; inconclusive means weak or mixed curves; inactive means no such curve, though single readings can be large; an effect the other way counts as inactive or inconclusive.

Columns and labels:
[1] = tested on: thyroid hormone receptor (rat, GH3 cells); experiment: qHTS assay to identify small molecule agonists of the thyroid receptor (TR) signaling pathway (AID 743066; calls by dose curve)
[2] = qHTS assay to identify small molecule antagonists of the estrogen receptor alpha (ER-alpha) signaling pathway - cell viability counter screen (AID 743074; calls by dose curve;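 further: HEK293 cells carrying ER-alpha-UAS-bla reporter stimulated with 17beta-estradiol; nearly all actives have a fitted effect of over 45% in size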)
[3] = target: Estrogen receptor (Homo sapiens) (UniProt P03372); experiment: qHTS assay to identify small molecule agonists of the estrogen receptor alpha (ER-alpha) signaling pathway (AID 743075; calls by dose curve;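 further: HEK293 GripTite cells with ER-alpha and UAS-driven beta-lactamase reporter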)
Estrogen receptor (Homo sapiens), sequence (P03372 whole entry, looked up): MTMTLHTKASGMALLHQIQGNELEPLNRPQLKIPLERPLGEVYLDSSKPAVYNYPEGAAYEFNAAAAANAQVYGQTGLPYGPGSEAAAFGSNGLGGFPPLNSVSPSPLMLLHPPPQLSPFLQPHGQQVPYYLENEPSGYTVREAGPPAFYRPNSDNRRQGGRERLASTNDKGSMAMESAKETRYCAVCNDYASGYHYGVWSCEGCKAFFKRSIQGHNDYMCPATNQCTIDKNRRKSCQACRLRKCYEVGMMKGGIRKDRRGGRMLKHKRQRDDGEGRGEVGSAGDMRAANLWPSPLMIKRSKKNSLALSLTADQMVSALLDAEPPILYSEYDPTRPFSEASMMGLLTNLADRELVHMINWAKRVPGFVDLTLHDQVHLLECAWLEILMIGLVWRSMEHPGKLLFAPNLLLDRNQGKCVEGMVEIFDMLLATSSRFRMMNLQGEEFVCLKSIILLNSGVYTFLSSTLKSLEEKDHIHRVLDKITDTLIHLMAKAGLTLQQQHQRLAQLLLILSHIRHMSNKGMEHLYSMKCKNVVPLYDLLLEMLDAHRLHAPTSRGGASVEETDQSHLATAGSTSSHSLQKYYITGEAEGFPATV

[4] = qHTS assay to identify small molecule antagonists of the estrogen receptor alpha (ER-alpha) signaling pathway using the BG1 cell line (AID 743080; calls by dose curve;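 further: BG1 cells stimulated with 17beta-estradiol alongside compound; nearly all actives have a fitted effect of over 25% in size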; further: potency means the concentration at half of the fitted maximal effect); conditions: BG1Luc4E2 ERE-luciferase antagonist mode, luminescence; activity change, negative = inhibition: at 70.3 µM (top of the series)
Summary of the method: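 After 5 days in phenol-red-free 10% charcoal-stripped FBS medium, BG1-Luc-4E2 cells were seeded, left 24 h at 37 C, co-treated with compounds and 17beta-estradiol for 21.5 h, then assayed for viability and luciferase.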

[5] = qHTS assay to identify small molecule antagonists of the estrogen receptor alpha (ER-alpha) signaling pathway using the BG1 cell line - cell viability counter screen (AID 743081);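 further: compound given together with 17beta-estradiol as the ER stimulus; nearly all actives have a fitted effect of over 45% in size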; further: potency means the concentration at half of the fitted maximal effect
Aromatase (Homo sapiens) = Aromatase (Homo sapiens) (UniProt P11511); experiment: qHTS assay to identify aromatase inhibitors (AID 743083); further: nearly all actives have a fitted effect of over 55% in size; further: potency means the concentration at half of the fitted maximal effect
Aromatase (Homo sapiens), sequence (P11511 whole entry, looked up): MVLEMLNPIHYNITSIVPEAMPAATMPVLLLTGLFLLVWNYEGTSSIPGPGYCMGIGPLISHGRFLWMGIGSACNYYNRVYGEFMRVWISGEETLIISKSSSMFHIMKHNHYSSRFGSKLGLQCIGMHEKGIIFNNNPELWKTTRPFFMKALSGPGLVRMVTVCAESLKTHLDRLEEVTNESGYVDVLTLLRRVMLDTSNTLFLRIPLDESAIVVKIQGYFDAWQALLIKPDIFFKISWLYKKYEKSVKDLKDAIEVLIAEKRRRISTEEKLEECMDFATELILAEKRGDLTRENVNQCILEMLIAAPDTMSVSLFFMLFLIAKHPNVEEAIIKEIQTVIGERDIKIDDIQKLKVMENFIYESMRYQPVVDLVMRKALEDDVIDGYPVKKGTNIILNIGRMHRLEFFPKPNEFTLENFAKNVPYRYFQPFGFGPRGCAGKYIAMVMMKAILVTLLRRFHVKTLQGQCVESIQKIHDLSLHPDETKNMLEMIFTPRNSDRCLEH

[6] = qHTS assay to identify aromatase inhibitors - cell viability counter screen (AID 743084);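 further: cells stimulated with testosterone during compound exposure; nearly all actives have a fitted effect of over 55% in size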; further: potency means the concentration at half of the fitted maximal effect
[7] = target: Aryl hydrocarbon receptor (Homo sapiens) (UniProt P35869); experiment: qHTS assay to identify small molecule that activate the aryl hydrocarbon receptor (AhR) signaling pathway (AID 743085);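 further: HG2L7.5c1 human HepG2 liver cells with stably integrated DRE-driven firefly reporter; nearly all actives have a fitted effect of over 15% in size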
Aryl hydrocarbon receptor (Homo sapiens), sequence (P35869 whole entry, looked up): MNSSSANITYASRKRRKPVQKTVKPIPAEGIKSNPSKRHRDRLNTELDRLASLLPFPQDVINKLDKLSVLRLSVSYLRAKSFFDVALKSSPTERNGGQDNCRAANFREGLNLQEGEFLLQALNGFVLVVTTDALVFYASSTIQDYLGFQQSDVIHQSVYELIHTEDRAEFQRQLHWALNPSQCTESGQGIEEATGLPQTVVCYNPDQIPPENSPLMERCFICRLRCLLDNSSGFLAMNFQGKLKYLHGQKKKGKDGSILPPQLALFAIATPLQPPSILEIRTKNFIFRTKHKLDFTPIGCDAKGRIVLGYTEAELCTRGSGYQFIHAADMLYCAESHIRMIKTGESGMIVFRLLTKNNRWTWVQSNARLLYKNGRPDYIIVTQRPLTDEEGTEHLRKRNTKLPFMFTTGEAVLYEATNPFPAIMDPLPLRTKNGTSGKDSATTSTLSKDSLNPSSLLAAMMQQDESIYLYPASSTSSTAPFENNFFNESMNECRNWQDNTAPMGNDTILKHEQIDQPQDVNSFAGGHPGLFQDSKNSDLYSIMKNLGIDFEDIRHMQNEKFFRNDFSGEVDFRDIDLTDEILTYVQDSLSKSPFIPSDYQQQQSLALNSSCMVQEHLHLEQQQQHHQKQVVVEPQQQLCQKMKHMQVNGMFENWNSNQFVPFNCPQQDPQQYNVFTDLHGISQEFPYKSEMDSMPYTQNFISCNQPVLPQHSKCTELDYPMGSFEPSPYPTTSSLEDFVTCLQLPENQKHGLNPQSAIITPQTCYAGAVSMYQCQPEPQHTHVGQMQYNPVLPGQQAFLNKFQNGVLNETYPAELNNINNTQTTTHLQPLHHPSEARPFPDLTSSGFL
Summary of the method: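 Luminescence (ONE-Glo) from a dioxin-responsive-element luciferase reporter in HG2L7.5c1 HepG2 cells after 24 hr compound exposure at 37C; viability measured by CellTiter-Fluor fluorescence beforehand.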

[8] = qHTS assay to identify small molecule that activate the aryl hydrocarbon receptor (AhR) signaling pathway - cell viability counter screen (AID 743086);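 further: HepG2 liver cells carrying the AhR DRE luciferase reporter; nearly all actives have a fitted effect of over 45% in size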
Summary of the method: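 Cytotoxicity counter screen: CellTiter-Fluor signal (30 min, 37 C) in 4000 HepG2 cells/well carrying the DRE-luciferase reporter, following 24 h compound exposure at 37 C.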

[9] = target: Peroxisome proliferator-activated receptor gamma (Homo sapiens) (UniProt P37231); experiment: qHTS assay to identify small molecule agonists of the peroxisome proliferator-activated receptor gamma (PPARg) signaling pathway (AID 743094; active means well fitted activation curve with a large enough effect in the signal ratio in the repeat runs, not every such curve was filed as active; the % refers to the signal ratio)
Peroxisome proliferator-activated receptor gamma (Homo sapiens), sequence (P37231 whole entry, looked up): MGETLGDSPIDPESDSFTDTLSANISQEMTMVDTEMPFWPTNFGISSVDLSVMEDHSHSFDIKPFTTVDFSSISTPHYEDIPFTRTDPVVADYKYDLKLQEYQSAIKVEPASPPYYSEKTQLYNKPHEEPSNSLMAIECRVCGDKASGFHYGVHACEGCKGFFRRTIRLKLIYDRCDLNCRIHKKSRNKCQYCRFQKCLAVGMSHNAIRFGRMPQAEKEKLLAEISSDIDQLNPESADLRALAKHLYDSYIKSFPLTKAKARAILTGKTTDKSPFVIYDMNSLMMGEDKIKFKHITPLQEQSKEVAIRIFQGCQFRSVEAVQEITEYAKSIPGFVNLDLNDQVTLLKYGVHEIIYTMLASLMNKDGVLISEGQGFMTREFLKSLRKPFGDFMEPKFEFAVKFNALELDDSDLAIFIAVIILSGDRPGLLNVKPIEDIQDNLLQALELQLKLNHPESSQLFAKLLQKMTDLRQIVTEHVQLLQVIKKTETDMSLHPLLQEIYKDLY
Summary of the method: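 Compounds dissolved in DMSO were added to PPARg UAS-bla HEK293H cells for 17 h at 37C, and reporter expression was quantified by fluorescence intensity after 1 h with LiveBLAzer B/G FRET substrate.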

[10] = target: Peroxisome proliferator-activated receptor gamma (Homo sapiens) (UniProt P37231); experiment: qHTS assay to identify small molecule antagonists of the peroxisome proliferator-activated receptor gamma (PPARg) signaling pathway (AID 743191; calls by dose curve; further: nearly all actives have a fitted effect of over 30% in size; further: potency means the concentration at half of the fitted maximal effect)
Summary of the method: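 Beta-lactamase reporter under UAS control in HEK293H PPARg-bla cells; compound treatment 17 h at 37C. Read-out: fluorescence intensity after 1 h room-temperature incubation with LiveBLAzer B/G FRET substrate.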

[11] = qHTS assay to identify small molecule antagonists of the peroxisome proliferator-activated receptor gamma (PPARg) signaling pathway - cell viability counter screen (AID 743194); further: nearly all actives have a fitted effect of over 55% in size; further: potency means the concentration at half of the fitted maximal effect
Summary of the method: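 Viability was measured as CellTiter-Glo luminescence in GeneBLAzer PPARg UAS-bla HEK293H cells. These cells had been exposed 17 h at 37 C to compounds together with rosiglitazone at 50 nM final, with the beta-lactamase readout taken in the same wells.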

[12] = qHTS assay for small molecule agonists of the antioxidant response element (ARE) signaling pathway - cell viability counter screen (AID 743203; calls by dose curve; further: nearly all actives have a fitted effect of over 55% in size; further: potency means the concentration at half of the fitted maximal effect)
Summary of the method: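 Following 16 hrs of compound treatment at 37C, HepG2 cells with an ARE-controlled beta-lactamase gene were lysed with CellTiter-Glo. Luminescence was read after 30 min at room temperature.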

[13] = qHTS assay to identify small molecule agonists of the peroxisome proliferator-activated receptor delta (PPARd) signaling pathway - cell viability counter screen (AID 743211); further: nearly all actives have a fitted effect of over 55% in size; further: potency means the concentration at half of the fitted maximal effect
Summary of the method: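 Viability was measured as CellTiter-Glo luminescence (30 min, room temperature) in the same wells as the beta-lactamase readout. GeneBLAzer PPARd UAS-bla HEK293H cells received compound after 5 h plating and were incubated 17 h at 37 C.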

[14] = qHTS assay for small molecule activators of the heat shock response signaling pathway - cell viability counter screen (AID 743209); further: nearly all actives have a fitted effect of over 50% in size; further: potency means the concentration at half of the fitted maximal effect
Summary of the method: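 Readout: CellTiter-Glo luminescence, 30 min at room temperature. System: HSE-bla HeLa cells, 1500/well, plated overnight. Treatment: compounds in DMSO, 5 h at 37 C.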

[15] = target: Estrogen receptor (Homo sapiens) (UniProt P03372); experiment: qHTS assay to identify small molecule antagonists of the estrogen receptor alpha (ER-alpha) signaling pathway (AID 743069; active means well fitted curve in the direction sought with a large enough effect in the signal ratio in the repeat runs, not every such curve was filed as active; the % refers to the signal ratio)
Summary of the method: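 ER-alpha-UAS-bla GripTite HEK293 line; 2% charcoal-stripped FBS overnight; plated, 4 hr 37C/5% CO2; cpd in DMSO + 17beta-estradiol, 18 hr 37C; LiveBLAzer B/G FRET substrate 2 hr RT; fluorescence intensity.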

[16] = target: Estrogen receptor (Homo sapiens) (UniProt P03372); experiment: qHTS assay to identify small molecule agonists of the estrogen receptor alpha (ER-alpha) signaling pathway using the BG1 cell line (AID 743079); conditions: BG1Luc4E2 cells, ERE-luciferase agonist, 22 h; activation: at 70.3 µM (top of the series); further: nearly all actives have a fitted effect of over 20% in size
[17] = qHTS assay for small molecule activators of the heat shock response signaling pathway (AID 743210; active means well fitted activation curve with a large enough effect in the signal ratio in the repeat runs, with a control signal flat, not every such curve was filed as active; the % refers to the signal ratio;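 further: HeLa cells with beta-lactamase reporter driven by heat shock elements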)
Summary of the method: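 HeLa HSE-bla cells, overnight plating; cpd in DMSO 5 h, 37 C; LiveBLAzer B/G FRET substrate 2.5 h RT; fluorescence intensity read.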

[18] = qHTS assay for small molecule agonists of the antioxidant response element (ARE) signaling pathway (AID 743202; active means well fitted activation curve with a large enough effect in the signal ratio in the repeat runs, not every such curve was filed as active; the % refers to the signal ratio)
Summary of the method: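 Quantitative high-throughput format in HepG2 cells bearing an integrated ARE-beta-lactamase reporter. Compound exposure lasted 16 h at 37 C, and fluorescence was read 2 h after adding LiveBLAzer B/G substrate at room temperature.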

Measured: Potency

CN(Cc1cc(Br)cc(Br)c1N)C1CCCCC1
inactive: [1] | [2] | [3] | [4] | [5] | Aromatase (Homo sapiens) | [6] | [7] | [8] | [9] | [10] | [11] | [12]

CSc1c(Cl)c(Cl)c(Cl)c(Cl)c1Cl
active: [13] 54.6 µM
inactive: [5] | Aromatase (Homo sapiens) | [6] | [7] | [8] | [9]

Cc1c(-c2ccc(O)cc2)n(Cc2ccc(OCCN3CCCCCC3)cc2)c2ccc(O)cc12
inactive: [2] | [6] | [14]
active: Aromatase (Homo sapiens) 0.0211 µM | [11] 29.8 µM | [13] 26.6 µM

CC(C)(C)C1=CC(=O)C=C(C(C)(C)C)C1=O
active: Aromatase (Homo sapiens) 34.4 µM | [6] 34.4 µM | [11] 24.6 µM | [12] 54.5 µM | [14] 43.7 µM
inactive: [1] | [15] | [3] | [16] | [4] | [5] | [7] | [8]

Cc1ccc(CCn2c3c(c4cc(Cl)ccc42)CN(C)CC3)cn1
inactive: [11] | [12] | [14] | [17]

CCCCCCC(C)OC(=O)COc1nc(F)c(Cl)c(N)c1Cl (stereo unspecified)
inactive: [1] | [2] | [5] | [8] | [18] | [12]

COc1ccc(-n2nc(CCC(=O)N(C)O)cc2-c2ccc(Cl)cc2)cc1
inactive: [11] | [12] | [14]
active: [10] 3.76 µM

[O]=[Zr]
inactive: [1] | [2] | [5] | Aromatase (Homo sapiens) | [6] | [7] | [8] | [11] | [12] | [14] | [13]

CC(C)c1ccc(O)c(C(C)C)c1
active: [4] 54.5 µM
inactive: [1] | [15] | [3] | [16] | [5] | [7] | [8] | [9] | [11] | [14]

CC(=O)Oc1ccc(C2(c3ccc(OC(C)=O)cc3)C(=O)Nc3ccccc32)cc1
active: [5] 841 nM and 1.19 µM
inactive: [1] | [15] | [2] | [3] | Aromatase (Homo sapiens) | [6] | [7] | [8] | [9] | [10] | [11] | [12] | [14] | [17] | [13]
